# A number with no mark means an inactive call. For part of these data: Measured potencies and affinities stand elsewhere. Calls of active or inactive are those of the source. Unless noted, the rule behind the calls is not given here.
# Columns and labels:
# [1] = antimalarial activity against Dd2 strain (AID 2302;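 active = growth inhibition above 50% at the single 2 µM test dose, taken to imply half-maximal potency below 2 µM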;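 note: 0% = DMSO untreated growth and 100% = chloroquine plus artemisinin killed control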); conditions: P. falciparum Dd2 in RBCs, LDH growth readout, 72 h; at 2 µM; active compounds read high
# [2] = human hepatoma cell viability loss – ATP luminescence, cytotoxicity control for P. falciparum antimalarial project, primary screen (AID 2303;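 active = inhibition above 50%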;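 note: 0% = DMSO wells and 100% = digitonin-killed cells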); conditions: HepG2 viability, 24-48 h, at 10 µM, active compounds read high
# [3] = target: L-lactate dehydrogenase (Plasmodium falciparum (isolate CDC / Honduras)) (UniProt Q27743); assay: PfLDH activity inhibition – cell lysate, 3D7 strain, counter-screen for P. falciparum growth inhibition project (AID 2304);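 note: 0% = vehicle and 100% = reference inhibitor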; conditions: P. falciparum 3D7 crude extract, LDH APAD/NBT absorbance; at 2 µM; active compounds read high
# [4] = inhibition of 3D7 malaria parasite growth – strain 3D7 (AID 2306);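 note: 0% = DMSO wells and 100% = chloroquine plus artemisinin control wells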; conditions: P. falciparum 3D7 erythrocytic growth, LDH absorbance, 72 h; at 2 µM; active compounds read high
# [5] = target: Calcium-dependent protein kinase 1 (Plasmodium falciparum (isolate 3D7)) (UniProt P62344); assay: PfCDPK1 kinase inhibitors, biochemical, TCAMS library (AID 1159585; cut-off not given, nearly all actives have IC50 up to about 0.98 µM;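 note: inhibitors leave more ATP so luminescence rises with inhibition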); conditions: recombinant PfCDPK1, Kinase-Glo ATP depletion luminescence
# [6] = target: Plasmodium falciparum protein kinase 6 (PK6, PF3D7_1337100) (UniProt Q8IDW1); assay: PfPK6 kinase inhibitors, biochemical, TCAMS library (AID 1159586); conditions: recombinant PfPK6, Kinase-Glo ATP depletion luminescence
# [7] = target: Protein kinase 7 (PK7), Plasmodium falciparum 3D7 (PF3D7_0213400) (UniProt Q7YTF7); assay: inhibition of Plasmodium PK7 catalytic activity – biochemical, TCAMS antimalarial set, Kinase-Glo luminescence (AID 1159587); conditions: recombinant PfPK7, Kinase-Glo ATP depletion luminescence
# [8] = target: Calcium-dependent protein kinase 4 (Plasmodium falciparum (isolate 3D7)) (UniProt Q8IBS5); assay: PfCDPK4 kinase inhibitors, biochemical, TCAMS library (AID 1159588; cut-off not given, nearly all actives have IC50 up to about 0.91 µM); conditions: recombinant PfCDPK4, Kinase-Glo ATP depletion luminescence
# Chain of Calcium-dependent protein kinase 4 (Plasmodium falciparum (isolate 3D7)) (Q8IBS5 whole entry, looked up): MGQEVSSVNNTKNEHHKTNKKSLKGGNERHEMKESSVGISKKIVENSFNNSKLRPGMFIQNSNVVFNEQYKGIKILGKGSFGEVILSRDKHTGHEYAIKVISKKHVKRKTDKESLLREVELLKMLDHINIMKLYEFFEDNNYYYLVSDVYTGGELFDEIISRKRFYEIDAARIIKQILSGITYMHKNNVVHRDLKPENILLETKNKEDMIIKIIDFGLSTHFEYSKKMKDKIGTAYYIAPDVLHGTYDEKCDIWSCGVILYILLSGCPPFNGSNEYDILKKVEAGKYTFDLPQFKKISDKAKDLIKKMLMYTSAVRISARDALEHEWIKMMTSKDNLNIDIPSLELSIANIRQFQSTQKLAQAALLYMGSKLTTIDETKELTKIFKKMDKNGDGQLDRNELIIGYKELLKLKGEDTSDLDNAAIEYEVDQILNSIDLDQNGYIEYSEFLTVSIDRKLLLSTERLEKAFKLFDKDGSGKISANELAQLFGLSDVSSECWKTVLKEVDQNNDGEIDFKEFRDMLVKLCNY
# Chain of Calcium-dependent protein kinase 1 (Plasmodium falciparum (isolate 3D7)) (P62344 whole entry, looked up): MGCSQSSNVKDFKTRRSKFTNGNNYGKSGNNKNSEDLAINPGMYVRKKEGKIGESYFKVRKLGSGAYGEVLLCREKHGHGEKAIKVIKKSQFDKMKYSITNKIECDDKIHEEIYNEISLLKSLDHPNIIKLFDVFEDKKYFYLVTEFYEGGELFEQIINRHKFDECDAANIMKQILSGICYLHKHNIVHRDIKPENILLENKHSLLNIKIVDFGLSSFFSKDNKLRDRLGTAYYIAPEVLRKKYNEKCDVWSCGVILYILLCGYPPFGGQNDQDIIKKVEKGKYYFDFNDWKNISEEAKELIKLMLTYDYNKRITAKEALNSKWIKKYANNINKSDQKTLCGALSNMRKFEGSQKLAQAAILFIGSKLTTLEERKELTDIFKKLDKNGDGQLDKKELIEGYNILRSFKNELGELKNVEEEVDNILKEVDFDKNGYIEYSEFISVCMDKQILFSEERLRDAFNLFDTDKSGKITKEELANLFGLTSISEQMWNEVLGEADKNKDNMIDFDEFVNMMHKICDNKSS
# Chain of Protein kinase 7 (PK7), Plasmodium falciparum 3D7 (PF3D7_0213400) (Q7YTF7 1-343): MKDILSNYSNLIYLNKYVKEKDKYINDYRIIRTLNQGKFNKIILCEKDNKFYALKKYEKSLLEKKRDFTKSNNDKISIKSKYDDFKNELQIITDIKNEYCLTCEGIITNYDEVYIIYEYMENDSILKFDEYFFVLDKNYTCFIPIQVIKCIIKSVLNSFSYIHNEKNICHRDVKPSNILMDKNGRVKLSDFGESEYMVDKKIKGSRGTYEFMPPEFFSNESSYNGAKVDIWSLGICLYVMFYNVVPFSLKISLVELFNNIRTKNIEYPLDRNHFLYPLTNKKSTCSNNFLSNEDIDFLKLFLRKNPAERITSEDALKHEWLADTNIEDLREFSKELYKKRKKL
# Chain of Plasmodium falciparum protein kinase 6 (PK6, PF3D7_1337100) (Q8IDW1 1-305): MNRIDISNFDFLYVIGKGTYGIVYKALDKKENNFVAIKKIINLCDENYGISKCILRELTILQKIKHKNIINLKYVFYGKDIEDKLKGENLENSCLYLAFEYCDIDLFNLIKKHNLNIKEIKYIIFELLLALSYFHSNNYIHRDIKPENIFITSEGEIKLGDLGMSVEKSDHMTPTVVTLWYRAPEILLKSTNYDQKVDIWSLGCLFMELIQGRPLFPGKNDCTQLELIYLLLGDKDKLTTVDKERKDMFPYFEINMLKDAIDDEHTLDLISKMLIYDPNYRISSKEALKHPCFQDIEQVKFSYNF
# Chain of L-lactate dehydrogenase (Plasmodium falciparum (isolate CDC / Honduras)) (Q27743 whole entry, looked up): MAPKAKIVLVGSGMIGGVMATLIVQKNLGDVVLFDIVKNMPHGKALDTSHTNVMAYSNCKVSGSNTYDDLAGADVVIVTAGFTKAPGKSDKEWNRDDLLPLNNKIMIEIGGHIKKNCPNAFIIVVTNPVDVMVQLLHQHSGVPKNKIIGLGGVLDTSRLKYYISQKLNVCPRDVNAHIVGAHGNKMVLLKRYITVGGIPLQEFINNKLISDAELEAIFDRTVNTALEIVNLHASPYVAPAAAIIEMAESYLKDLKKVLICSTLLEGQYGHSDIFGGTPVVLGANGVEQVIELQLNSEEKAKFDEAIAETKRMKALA
SMILES,growth inhibition [1],inhibition [2],inhibition [3],growth inhibition [4],outcome [5],outcome [6],outcome [7],outcome [8]
CC(C)c1ccc(NC(=O)c2ccc(CN3CCCN(CC4CCCCC4)CC3)cc2)cc1,34%,50% (active),6%,90% (active),inactive,inactive,inactive,inactive
FC(F)(F)c1cccc(NC(=S)NN=Cc2ccccn2)c1,99% (active),29%,-7%,100% (active),inactive,inactive,inactive,inactive
O=C(/C=C/c1ccc(Cl)c(Cl)c1)NC1CCC(CN2CCC(Cc3c[nH]c4ccccc34)CC2)CC1 (configuration not stated),9%,25%,-7%,101% (active),inactive,inactive,inactive,inactive
CN(Cc1cc(C(F)(F)F)cc(C(F)(F)F)c1)C(=O)[C@H]1CNC[C@@H]1c1ccc(F)cc1,4%,1%,-5%,92% (active),inactive,inactive,inactive,inactive
CC1(CCCCN2CCC(c3c[nH]c4cnccc34)CC2)C(=O)Nc2cccc(Cl)c21 (configuration not stated),-1%,26%,0%,100% (active),inactive,inactive,inactive,inactive
Cc1c2ccncc2c(C)c2c1[nH]c1cc(Cc3ccccc3)c(O)cc12,99% (active),99% (active),-4%,100% (active),inactive,inactive,inactive,inactive
COc1ccc2nccc([C@@H](O)CN3CCC(NCc4cc5cccc(OCc6ccccc6)c5[nH]4)CC3)c2c1,40%,13%,1%,101% (active),inactive,inactive,inactive,inactive
O=C(Nc1cc(C(F)(F)F)cc(C(F)(F)F)c1)Nc1ccc(Cl)c(Cl)c1,100% (active),58% (active),0%,101% (active),inactive,inactive,inactive,inactive
COc1ccc(-c2nc(NC(=O)Cc3ccc4c(c3)OCCO4)sc2C)cc1,99% (active),0%,2%,100% (active),inactive,inactive,inactive,inactive
Cc1cc(N[C@@H](Cc2ccccc2)C(=O)Nc2ccccc2)nc(NCC2CCCCC2)n1,55% (active),12%,1%,98% (active),inactive,inactive,inactive,inactive
CCCCCCN1CCCN(Cc2cccc(NC(=O)c3cc4ccccc4s3)c2)CC1,53% (active),31%,6%,88% (active),inactive,inactive,inactive,inactive
Oc1ccc(CCNc2nc(NCc3cccc(-c4cc(C(F)(F)F)ccc4Cl)c3)nc(N3CCNCC3)n2)cc1,8%,33%,0%,90% (active),inactive,inactive,inactive,inactive
Cc1cc(NCCCCCCNc2cc(C)nc3c(C)cccc23)c2cccc(C)c2n1,9%,23%,-2%,100% (active),inactive,inactive,inactive,inactive
COc1cccc([C@@H](CC(=O)Nc2cc(C(F)(F)F)ccc2OC)Nc2ccc(C#N)c3ccccc23)c1,53% (active),19%,-3%,96% (active),inactive,inactive,inactive,inactive
COc1ccc(CN2CCCN(Cc3cccc(NC(=O)c4ccc5ccccc5c4)c3)CC2)cc1,11%,27%,-5%,93% (active),inactive,inactive,inactive,inactive
CCN(CC)C(=O)C(=O)c1c[nH]c2ccc(Cl)cc12,96% (active),1%,0%,96% (active),inactive,inactive,inactive,inactive
CC(C)(C)OC(=O)NCC(=O)N(Cc1ccccc1)Cc1ccccc1,93% (active),-10%,2%,97% (active),inactive,inactive,inactive,inactive
O=C(NCCCCN1CCC(c2ccc(Br)cc2)CC1)c1ccc(NC(=O)c2ccc(Cl)cc2)cc1,86% (active),17%,0%,100% (active),inactive,inactive,inactive,inactive
Cc1cccc2[nH]c(-c3cccc(-c4ccc(CN5CCC(C(N)=O)CC5)cc4)c3)nc12,9%,-1%,4%,89% (active),inactive,inactive,inactive,inactive
O=C(/C=C/c1ccc(Cl)c(Cl)c1)NCCCCCN1CCCC(CNC(=O)c2sc3ccccc3c2Cl)C1 (configuration not stated),-3%,42%,4%,98% (active),inactive,inactive,inactive,inactive

SMILES,growth inhibition [1],inhibition [2],inhibition [3],growth inhibition [4],outcome [5],outcome [6],outcome [7],outcome [8]
CC(NC(=O)c1ccc(O)c(-c2ccc(Cl)c(Cl)c2)c1)C(=O)NCCN1CCCCC1 (configuration not stated),3%,-2%,2%,97% (active),inactive,inactive,inactive,inactive
O=C(Cn1c(CCc2cccc(F)c2F)nc(=O)c2ccccc21)N(CCN1CCCC1)Cc1ccc(-c2ccc(C(F)(F)F)cc2)cc1,37%,63% (active),-1%,101% (active),inactive,inactive,inactive,inactive
COc1cc(NC(=O)c2nn(CCCN3CCC(N4CCCC4)CC3)cc2-c2ccc(Cl)c(Cl)c2)cc(OC)c1OC,100% (active),76% (active),-5%,103% (active),inactive,inactive,inactive,inactive
N#Cc1cccc(C(=O)N2CCOC(CCN3CCC(c4ccccc4)CC3)(c3ccc(Cl)c(Cl)c3)C2)c1 (configuration not stated),49%,51% (active),0%,87% (active),inactive,inactive,inactive,inactive
CC(=O)Nc1ccc2[nH]cc(C3CCN(CC4CCC(NC(=O)/C=C/c5ccc(Cl)c(Cl)c5)CC4)CC3)c2n1 (configuration not stated),79% (active),17%,-1%,101% (active),inactive,inactive,inactive,inactive
CC1(C)N=C(N)N=C(N)N1c1cccc(C(F)(F)F)c1,68% (active),60% (active),0%,95% (active),inactive,inactive,inactive,inactive
CCn1cc(C=C2Oc3c(ccc(O)c3CN3CCCCC3C)C2=O)c2ccccc21 (configuration not stated),80% (active),-6%,6%,94% (active),inactive,inactive,inactive,inactive
COc1ccc2ncc(F)c(CCN3CC[C@H](NCc4cc(C#N)c5c(c4)OCCO5)[C@H](O)C3)c2c1,47%,51% (active),2%,96% (active),inactive,inactive,inactive,inactive
CC1CCc2sc(-c3nnc(SC(C)C(=O)N4CCCC4)o3)cc2C1 (configuration not stated),94% (active),1%,2%,93% (active),inactive,inactive,inactive,inactive
O=C(Nc1ccc(Cl)cc1)c1cccc(CN2CCCN(Cc3cccc(O)c3)CC2)c1,43%,14%,3%,98% (active),inactive,inactive,inactive,inactive
Fc1ccc2nc(-c3cccc(-c4ccc(CN5CCN(CCN6CCOCC6)CC5)cc4)c3)[nH]c2c1,100% (active),30%,-3%,101% (active),inactive,inactive,inactive,inactive
COc1ccc(CN2CCC(C(=O)Nc3cccc(-c4cccc(Cl)c4)c3)CC2)cc1O,0%,25%,-2%,91% (active),inactive,inactive,inactive,inactive
Cc1cccc2[nH]c(-c3ccc(-c4cccc(NC(=O)c5cncn5C)c4)cc3)nc12,1%,2%,2%,100% (active),inactive,inactive,inactive,inactive
Cc1sc(C)c(CNCCCNc2cc(=O)c3ccccc3[nH]2)c1Br,15%,-4%,-2%,93% (active),inactive,inactive,inactive,inactive
COc1ccc(CN(C)Cc2ccc(NC(=O)c3cccc4c(=O)c5cccc(C)c5[nH]c34)cc2)cc1OC,22%,7%,-2%,92% (active),inactive,inactive,inactive,inactive
Clc1ccccc1C=NNc1ccnc2ccccc12,50% (active),25%,-3%,100% (active),inactive,inactive,inactive,inactive
Cc1cccc2[nH]c(-c3cccc(-c4cccc(NC(=O)c5ccc(C(N)=O)cc5)c4)c3)nc12,34%,25%,0%,101% (active),inactive,inactive,inactive,inactive
CCN(CC)CCN(CCCc1ccc(-c2ccc(C(F)(F)F)cc2)cc1)C(=O)Cn1c(CCc2cccc(F)c2F)nc(=O)c2ccccc21,49%,37%,3%,101% (active),inactive,inactive,inactive,inactive
CCCC(C)NC[C@@H](O)[C@H](Cc1ccccc1)NC(=O)c1cc(NCC)cc(N2CCCCS2(=O)=O)c1 (some centres not stated),98% (active),-4%,-2%,101% (active),inactive,inactive,inactive,inactive
